Results published in the supplement of paper PMC9262897, “Low-cost anti-mycobacterial drug discovery using engineered E. coli” (Nature Communications, 2022).
Counter-ions that a name gives are not always drawn. ± gives the standard deviation of the averaged measurements.

Assays:
Experiment in all cases: growth (OD600 after 10 h); higher = more growth (less inhibition)
[1] = test system: E. coli TESEC Alr+ wild-type control; settings: compound 0.1 mM; raw OD600 reference: median of DMSO wells 0.241, cell-free background 0.041
Method: (§1)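 TESEC Mtb Alr E. coli, or the Alr+ wild-type control, in 384-well plates with Prestwick library compounds at 0.1 mM and 1% DMSO, across arabinose induction levels of 1E3 to 1E7 nM. Growth is read as OD600 after 10 h at 37 °C in triplicate biological replicates.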

E. coli TESEC Mtb Alr [2] = settings: compound 0.1 mM
Method: as §1

E. coli TESEC Mtb Asd = settings: compound 0.1 mM
Method: (§2)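 TESEC E. coli strains in which the native enzyme is deleted and replaced by arabinose-inducible Mtb Asd, DapB, CysH or TrpD, each grown in its selective medium. Strains were screened against the Prestwick library at 0.1 mM and 1% DMSO in 384-well format at low and high arabinose induction. Growth is read as OD600 after 10 h in triplicate.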

E. coli TESEC Mtb DapB = settings: compound 0.1 mM
Method: as §2

[3] = test system: E. coli TESEC Alr+ wild-type control; settings: compound 0.1 mM; raw OD600 reference: median of DMSO wells 0.49, cell-free background 0.052
Method: (§3)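 TESEC Mtb Alr E. coli (ΔaraC ΔtolC ΔentC Δalr ΔdadX, arabinose-inducible Mtb Alr) or the Alr+ wild-type control strain, grown in defined M9-fructose medium without D-alanine in 96-well plates with Prestwick library compounds at 0.1 mM and 1% DMSO. Low Alr induction is 0.1 µM arabinose and high induction is 10 mM arabinose.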

E. coli TESEC Mtb Alr [4] = settings: compound 0.1 mM; remark: listed apart in the source
Method: as §3

[5] = arabinose 1000 nM, raw OD600 reference: median of DMSO wells 0.294, cell-free background 0.041
[6] = arabinose 10000 nM, raw OD600 reference: median of DMSO wells 0.264, cell-free background 0.041
[7] = arabinose 100000 nM, raw OD600 reference: median of DMSO wells 0.201, cell-free background 0.041
[8] = arabinose 1000000 nM, raw OD600 reference: median of DMSO wells 0.193, cell-free background 0.041
[9] = arabinose 10000000 nM, raw OD600 reference: median of DMSO wells 0.146, cell-free background 0.041
[10] = arabinose induction (level): High, raw OD600 reference: median of DMSO wells 0.331, cell-free background 0.041
[11] = arabinose induction (level): Low, raw OD600 reference: median of DMSO wells 0.417, cell-free background 0.041
[12] = arabinose induction (level): High, raw OD600 reference: median of DMSO wells […], cell-free background 0.041
[13] = arabinose induction (level): Low, raw OD600 reference: median of DMSO wells 0.227, cell-free background 0.041
[14] = arabinose 100 nM, raw OD600 reference: median of DMSO wells 0.413, cell-free background 0.052
[15] = arabinose 10000000 nM, raw OD600 reference: median of DMSO wells […], cell-free background 0.052

| Structure (SMILES) | growth [1] | growth (E. coli TESEC Mtb Alr [2]; [5]) | growth (E. coli TESEC Mtb Alr [2]; [6]) | growth (E. coli TESEC Mtb Alr [2]; [7]) | growth (E. coli TESEC Mtb Alr [2]; [8]) | growth (E. coli TESEC Mtb Alr [2]; [9]) | growth (E. coli TESEC Mtb Asd; [10]) | growth (E. coli TESEC Mtb Asd; [11]) | growth (E. coli TESEC Mtb DapB; [12]) | growth (E. coli TESEC Mtb DapB; [13]) | growth [3] | growth (E. coli TESEC Mtb Alr [4]; [14]) | growth (E. coli TESEC Mtb Alr [4]; [15]) |
| --- | --- | --- | --- | --- | --- | --- | --- | --- | --- | --- | --- | --- | --- |
| CCCc1cc(C(N)=S)ccn1 [Prothionamide] | 0.245 ± 0.011 | 0.295 ± 0.0059 | 0.269 ± 0.013 | 0.184 ± 0.028 | 0.174 ± 0.014 | 0.136 ± 0.0019 | 0.231 ± 0.011 | 0.388 ± 0.046 | 0.208 ± 0.013 | 0.221 ± 0.036 | 0.57 ± 0.0073 | 0.414 ± 0.013 | 0.36 ± 0.021 |
| OC(CCCN1CCCCC1)(c1ccccc1)c1ccccc1 [Diphenidol hydrochloride] | 0.227 ± 0.0039 | 0.278 ± 0.0057 | 0.257 ± 0.0075 | 0.2 ± 0.02 | 0.162 ± 0.0026 | 0.137 ± 0.0047 | 0.262 ± 0.012 | 0.488 ± 0.018 | 0.182 ± 0.018 | 0.221 ± 0.054 | 0.48 ± 0.034 | 0.407 ± 0.008 | 0.345 ± 0.0049 |
| NNCCc1ccccc1 [Phenelzine sulfate] | 0.221 ± 0.0075 | 0.285 ± 0.015 | 0.261 ± 0.0056 | 0.187 ± 0.0033 | 0.0977 ± 0.0084 | 0.135 ± 0.0098 | 0.389 ± 0.044 | 0.4 ± 0.024 | 0.191 ± 0.012 | 0.249 ± 0.056 | 0.399 ± 0.017 | 0.0532 ± 0.007 | 0.0708 ± 0.0023 |
| COC(c1ccccc1)(c1ccccc1)[C@H](Oc1nc(C)cc(C)n1)C(=O)O [Ambrisentan] | 0.217 ± 0.0053 | 0.28 ± 0.0015 | 0.285 ± 0.0062 | 0.177 ± 0.024 | 0.224 ± 0.0037 | 0.13 ± 0.0029 | 0.284 ± 0.072 | 0.315 ± 0.053 | 0.191 ± 0.016 | 0.234 ± 0.021 | 0.535 ± 0.022 | 0.41 ± 0.008 | 0.354 ± 0.015 |
| NCc1ccccc1CC(=O)N[C@@H]1C(=O)N2C(C(=O)O)=C(CSc3nnnn3CC(=O)O)CS[C@H]12 [Ceforanide] | 0.3 ± 0.0032 | 0.324 ± 0.0083 | 0.167 ± 0.0036 | 0.238 ± 0.016 | 0.161 ± 0.0024 | 0.206 ± 0.0071 | 0.244 ± 0.01 | 0.315 ± 0.033 | 0.182 ± 0.012 | 0.242 ± 0.012 | 0.501 ± 0.055 | 0.108 ± 0.033 | 0.303 ± 0.024 |
| COc1ccc(/C=C/C(=O)Nc2ccccc2C(=O)O)cc1OC [Tranilast] | 0.171 ± 0.0022 | 0.245 ± 0.0071 | 0.27 ± 0.0085 | 0.134 ± 0.011 | 0.104 ± 0.002 | 0.126 ± 0.0016 | 0.218 ± 0.032 | 0.279 ± 0.082 | 0.204 ± 0.035 | 0.178 ± 0.011 | 0.452 ± 0.0089 | 0.308 ± 0.12 | 0.15 ± 0.012 |
| CNNCc1ccc(C(=O)NC(C)C)cc1 [Procarbazine hydrochloride] | 0.251 ± 0.0067 | 0.304 ± 0.012 | 0.282 ± 0.0077 | 0.217 ± 0.028 | 0.177 ± 0.019 | 0.151 ± 0.0024 | 0.359 ± 0.043 | 0.476 ± 0.083 | 0.2 ± 0.017 | 0.27 ± 0.022 | 0.454 ± 0.01 | 0.4235 ± 0.0022 | 0.312 ± 0.02 |
| C[C@]12CCC(=O)C=C1CC[C@@H]1[C@@H]2[C@@H](O)C[C@@]2(C)[C@H]1CC[C@]2(O)C(=O)CO [Hydrocortisone base] | 0.218 ± 0.012 | 0.265 ± 0.024 | 0.253 ± 0.0038 | 0.173 ± 0.026 | 0.169 ± 0.0059 | 0.137 ± 0.0037 | 0.294 ± 0.076 | 0.307 ± 0.074 | 0.183 ± 0.017 | 0.209 ± 0.047 | 0.578 ± 0.1 | 0.407 ± 0.0089 | 0.302 ± 0.0092 |
| CN1[C@@H]2CC[C@H]1C[C@@H](OC(c1ccccc1)c1ccccc1)C2 [Benztropine mesylate] | 0.1702 ± 0.0017 | 0.219 ± 0.0061 | 0.289 ± 0.037 | 0.165 ± 0.0036 | 0.133 ± 0.0073 | 0.166 ± 0.0023 | 0.137 ± 0.018 | 0.253 ± 0.076 | 0.166 ± 0.0063 | 0.201 ± 0.011 | 0.487 ± 0.029 | 0.4104 ± 0.0035 | 0.288 ± 0.0043 |
| CC(=O)CCCCn1c(=O)c2c(ncn2C)n(C)c1=O [Pentoxifylline] | 0.2306 ± 0.0011 | 0.276 ± 0.0075 | 0.2728 ± 0.0025 | 0.203 ± 0.013 | 0.187 ± 0.0042 | 0.134 ± 0.0031 | 0.297 ± 0.079 | 0.387 ± 0.029 | 0.2 ± 0.024 | 0.207 ± 0.019 | 0.489 ± 0.096 | 0.431 ± 0.0088 | 0.363 ± 0.006 |
| O=C1CN(/N=C/c2ccc([N+](=O)[O-])o2)C(=O)N1 [Nitrofurantoin] | 0.0453 ± 0.00076 | 0.181 ± 0.0058 | 0.0822 ± 0.0037 | 0.04437 ± 0.00021 | 0.0737 ± 0.0054 | 0.0451 ± 0.00093 | 0.196 ± 0.034 | 0.341 ± 0.038 | 0.172 ± 0.009 | 0.218 ± 0.034 | 0.053 ± 0.00026 | 0.0546 ± 0.0087 | 0.055 ± 0.0017 |
| O=C1c2ccccc2C(=O)C1c1ccccc1 [Phenindione] | 0.243 ± 0.0053 | 0.298 ± 0.0061 | 0.268 ± 0.011 | 0.197 ± 0.03 | 0.166 ± 0.0028 | 0.147 ± 0.004 | 0.226 ± 0.037 | 0.321 ± 0.023 | 0.194 ± 0.0095 | 0.227 ± 0.017 | 0.488 ± 0.05 | 0.408 ± 0.0092 | 0.302 ± 0.025 |
| CC(C)n1c(/C=C/C(O)CC(O)CC(=O)O)c(-c2ccc(F)cc2)c2ccccc21 (configuration not stated) [Fluvastatin sodium salt] | 0.165 ± 0.0024 | 0.247 ± 0.017 | 0.192 ± 0.0063 | 0.187 ± 0.015 | 0.0938 ± 0.0088 | 0.157 ± 0.0043 | 0.216 ± 0.066 | 0.32 ± 0.052 | 0.17 ± 0.0096 | 0.199 ± 0.02 | 0.401 ± 0.012 | 0.394 ± 0.03 | 0.235 ± 0.0099 |
| Cc1c(Cl)cccc1Nc1ccccc1C(=O)O [Tolfenamic acid] | 0.0444 ± 0.0007 | 0.0448 ± 0.0007 | 0.0413 ± 0.0001 | 0.0477 ± 0.0013 | 0.0424 ± 0.00053 | 0.0598 ± 0.0014 | 0.0513 ± 0.0022 | 0.052 ± 0.004 | 0.0686 ± 0.0054 | 0.0876 ± 0.044 | 0.0743 ± 0.0023 | 0.0964 ± 0.065 | 0.0536 ± 0.0002 |
